Test results published in PubChem BioAssay AID485298 (National Center for Advancing Translational Sciences (NCATS), 2010).
Several values for one entry are separate records, joined by “and”; a condition that tells them apart may be missing. Equal values may be shown once. In all, about 320,000 compounds went through this assay and about 740 (0.23%) were called active. Entries that show only a call come without a potency. Roughly 2% stayed inconclusive and do not appear here. This is one part of a sample in which actives are shown more often than they occur. Calls come from the whole dose curve; as a rule, active = well fitted activation curve with a large enough effect; inconclusive = small, poorly fitted or top-dose-only effect; inactive = no such curve, though single readings can be large or run the other way. Where a structure was tested more than once in an assay, its records may differ in their call.

Assay: qHTS Assay for Small Molecule Inhibitors of Mitochondrial Division or Activators of Mitochondrial Fusion; note: nearly all actives have a fitted effect of over 45% in size
Conditions: S. cerevisiae fusion-defective mutant growth rescue, CellTiterGlo 48 h; series mostly up to 46.1 µM
How it was run: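 Read-out: ATP-based luminescence (CellTiterGlo, 10 min ambient) reporting growth of fusion-defective ts yeast after 48 hours at 37C on glycerol/ethanol YPEG medium in the presence of compound.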
Potency is the fitted concentration of half-maximal effect.

| Compound | Potency |
| --- | --- |
| NC1CCN(O)C1=O (centres undefined) | inactive |
| CCCC(O)(CCC)C(=O)NN(C(=O)CCl)c1cccc(C)c1 | inactive |
| COc1ccc(-c2c(-c3cc(OC)cc(OC)c3)n(C)c3ccc(-c4ccn[nH]4)cc23)cc1 | 10 µM (active) |
| Oc1ccc(Cn2cc[nH]c2=S)cc1 | inactive |
| COc1ccc(OCCNS(=O)(=O)Cc2ccccc2)cc1 | inactive |
| Cc1csc(OCC(=O)Nc2ccc(C)c(C)c2)n1 | inactive |
| CN(c1ccccn1)c1ncnc2[nH]ncc12 | inactive |
| Cc1cc(C(=O)Nc2nnc(C3CC3)s2)c(C)s1 | inactive |
| C[N+](C)(CCCCCC[N+](C)(C)CCCN1C(=O)c2cccc3cccc(c23)C1=O)CCCN1C(=O)c2cccc3cccc(c23)C1=O | inactive and 16.4 µM (active) |
| O=c1c(Cl)c(NCc2ccc(F)cc2Cl)cnn1C12CC3CC(CC(C3)C1)C2 | inactive |
| CC(=O)/C(C)=N/O | 20.6 µM (active) |
| CN(c1ccccc1)S(=O)(=O)c1cc(C(=O)Nc2nc3ccccc3[nH]2)ccc1Cl | 12.6 µM (active) |
| Fc1ccc(Cn2nnnc2C(c2cccs2)N2CCCCCC2)cc1 (centres undefined) | inactive |
| C[C@H](NC(=O)c1ccccc1)C(=O)OCC(=O)c1c[nH]c2ccccc12 | inactive |
| Oc1cc2c(cc1O)CN(C(=S)NCCc1ccc(Cl)cc1)CCC2 | inactive and 18.4 µM (active) |
| Cc1nc(COc2cc3oc(=O)cc(C)c3cc2Cl)cs1 | inactive |
| O=C(NCc1cccnc1)Nc1cccc(NC(=O)NCc2cccnc2)c1F | inactive |
| COC(=O)c1cc(S(=O)(=O)NCC2CCN(Cc3ccc(Cl)cc3)CC2)cn1C | inactive |
| Cc1ccc(N2CCN(/N=C/c3cccs3)CC2)cc1 | inactive |
| Cn1c(=O)c2c(n3c4ccccc4nc13)NC(=O)CC2c1cccc(Cl)c1 (centres undefined) | inactive |
| O=S(=O)(c1cccc(C(F)(F)F)c1)N1CCN(c2cnccn2)CC1 | inactive |
| O=C(c1ccc(C(F)(F)F)cc1)C1CCCN(C(=O)c2csnn2)C1 (centres undefined) | inactive |
| C[C@H](NC(=O)C1CC(=O)N(c2ccc3c(c2)OCCO3)C1)C(=O)N1CCC(C(=O)O)CC1 (some centres undefined) | inactive |
| Cc1ccc2nnn(Cc3cccc(C(C)(C)C)c3O)c2c1 | 12.6 µM (active) |
| CC(=O)c1cccc(NC(=O)C2CCCN2S(=O)(=O)c2cccc3nsnc23)c1 (centres undefined) | inactive |
| O=C(CCNC(=O)c1ccccc1)Nc1nc2ccccc2s1 | inactive |

| Compound | Potency |
| --- | --- |
| CCC(C)(C)n1nnnc1C(c1cccs1)N1CCN(c2nc3ccccc3s2)CC1 (centres undefined) | 10 µM (active) |
| COc1cc(NC(=O)CSc2nc3nc(C)c(Cc4ccc(C)cc4)c(C)n3n2)cc(OC)c1OC | inactive |
| O=C(CN1C(=O)S/C(=C\c2ccccc2F)C1=O)NCCCn1ccnc1 | inactive |
| CN(C)c1nc(N)nc(CSc2nnnn2-c2cccc3ccccc23)n1 | inactive |
| COc1ccc(Nc2nc(-c3cccnc3)nc3ccccc23)cn1 | inactive |
| CCC(C)C(NC(=O)C1CCC(=O)N1C(=O)OCc1ccccc1)C(=O)NC(C(=O)N1CCCC1C(N)=O)C(C)CC (centres undefined) | inactive |
| C=CCNC(=O)CCCC(=O)NCC=C | inactive |
| Cc1cccc(C(=O)Nc2ccc(-c3nc4ncccc4o3)cc2C)c1 | inactive |
| CCOc1ccccc1NC(=O)CCn1cnnn1 | inactive |
| Cn1ncc2c(Nc3cccc4ccccc34)ncnc21 | inactive |
| CCN(C(=O)CN1CCN(Cc2ccccc2)CC1)c1c(N)n(Cc2ccccc2)c(=O)[nH]c1=O | inactive |
| O=C1CN(C(=O)CN2C(=O)NC3(CCCCC3)C2=O)c2ccccc2N1 | inactive |
| COc1ccc(OC)c(S(=O)(=O)n2c([N+](=O)[O-])cnc2C)c1 | inactive |
| CS(=O)(=O)N1CCN=C1SCc1ccc(F)cc1 | inactive |
| O=C(NCCc1ccc(Cl)cc1)c1cccc(N2CCCC2=O)c1 | inactive |
| O=C(COC(=O)c1ccccc1Cl)NC1CCCCCCC1 | inactive |
| CCOC(=O)/C=C/C(=O)OCC(=O)NC(c1ccccc1)c1ccccc1 | inactive |
| CC(C)OC(=O)c1c(NC(=O)c2ccco2)sc2c1CCCC2 | inactive |
| COc1ccc(OC)c(C(=O)NC(CC(N)=O)c2ccc(N3CCC(N4CCCCC4)CC3)c([N+](=O)[O-])c2)c1 (centres undefined) | inactive |
| CCOC(=O)C1=C(N)N(c2ccc(C)cc2)C2=C(C(=O)CCC2)C1c1cccs1 (centres undefined) | 20 µM (active) |
| COc1cc2ccccc2cc1C(=O)Nc1ccccc1C | inactive |
| CCCN1CCN(C(=O)Cn2ncc3ccccc32)CC1 | inactive |
| Cc1ccc(SCCC(=O)OCC(=O)Nc2ncc(Cl)cc2Cl)cc1 | inactive |
| CSCCC(NS(=O)(=O)c1ccc(C)cc1)C(=O)N1CCCC1 (centres undefined) | 35.5 µM (active) |
| Cc1ccc(C(CNC(=O)Nc2cccc(C)c2)N2CCN(C)CC2)cc1 (centres undefined) | inactive |
| Cc1cccc2cc3c(N)c(C(=O)N4CCCc5ccccc54)sc3nc12 | 17.8 µM (active) |

| Compound | Potency |
| --- | --- |
| CC(/C=C/C1(O)C(C)CC(=O)CC1(C)C)OC1OC(CO)C(O)C(O)C1O (centres undefined) | inactive |
| CN(C)c1ccc(C(CNC(=O)c2ccc(F)cc2)c2c[nH]c3ccccc23)cc1 (centres undefined) | 15.8 µM (active) |
| Cc1csc(=Nc2ccccc2)n1CCO | inactive |
| CSCCC(NC(=O)c1ccco1)C(=O)Nc1cc(C)ccn1 (centres undefined) | inactive |
| CCc1ccc(Nc2ncc3c(n2)CC(c2ccco2)CC3=O)cc1 (centres undefined) | 11.2 µM (active) |
| COC(=O)CN1C(=O)[C@H]2[C@@H](C3CC3)N3C(=O)CN(Cc4ccc(-c5ccccc5)cc4)C(=O)[C@@]3(Cc3ccccc3)[C@H]2C1=O | inactive |
| CCCN1C(=O)C(O)(CC(=O)c2ccc(CC)cc2)c2cc(Br)ccc21 (centres undefined) | inactive |
| O=C1CCCC2=C1C(c1cccs1)CC(=O)N2c1ccc(F)cc1 (centres undefined) | inactive |
| COc1cc(OC)cc(-c2c(-c3cccs3)c3cc(-c4ccc(OC)nc4)ccc3n2C)c1 | inactive |
| Cc1ccsc1/C=C1\SC(N2CCOCC2)=NC1=O | inactive |
| O=C(CN1C(=O)/C(=C\c2ccccc2F)SC1=S)Nc1nc2ccccc2s1 | 12.6 µM (active) |
| O=C1c2cccc3cccc(c23)C(=O)N1CCCCCc1n[nH]c(=S)o1 | inactive |
| O=C(Nc1nnc(-c2ccccc2)o1)c1cc(-c2cccs2)nc2ccccc12 | 12.6 µM (active) |
| O=C(Nc1ccccc1-c1ccccc1)c1ccccc1[N+](=O)[O-] | inactive |
| COc1ccc(C2CC(=O)Nc3c2c(=O)nc2c(C)cccn32)cc1OC (centres undefined) | inactive |
| COc1cc2c(cc1OC)/C(=C/C(=O)c1ccc(NC(C)=O)cc1)NCC2 | inactive |
| Cc1csc(=NC(=O)c2ccccc2)n1CCO | inactive |
| CCOc1ccc(/C=N/OCC(=O)NCc2cccs2)cc1 | inactive |
| O=C(NCC(c1ccco1)S(=O)(=O)c1cccs1)c1ccc(F)cc1 (centres undefined) | inactive |
| Cn1cccc1C1(C(F)(F)F)NCCNC1=O (centres undefined) | inactive |
| CSCCC(NC(=O)c1ccccc1)C(=O)N1CCCCCCC1 (centres undefined) | inactive |
| CCN1C(=O)[C@@H]2[C@@H](c3ccc(-c4cccc(Cl)c4)cc3)N3CCC[C@@]3(C(=O)OC)[C@@H]2C1=O | inactive |
| Cc1ccc(C)c(NS(=O)(=O)c2cc(Br)cnc2N)c1 | inactive |
| CCOc1ccc(-n2nc3ccc(NC(=O)c4ccc(OC)c(Cl)c4)cc3n2)cc1 | inactive |
| Cc1nc2sc(C(=O)c3ccccc3)c(N)c2c2c1CCCC2 | 14.1 µM (active) |
| COc1ccccc1CN1CCCC(N2CCN(c3ccc(F)cc3)CC2)C1 (centres undefined) | inactive |

| Compound | Potency |
| --- | --- |
| CCc1ccc[n+](-c2nc([O-])sc2C=O)c1 | inactive |
| CCn1cc(/C=C(\NC(=O)c2ccc(C)cc2)C(=O)NCCN2CCOCC2)c2ccccc21 | inactive |
| CC(=O)NC(c1cccs1)c1cc(Br)c2cccnc2c1O (centres undefined) | inactive |
| COc1cccc(C(=O)NCCS(=O)(=O)NCC2CCCO2)c1 (centres undefined) | inactive |
| O=C(NC1CCCC1)C1CC(=O)N(c2ccc(F)cc2)C1 (centres undefined) | inactive |
| CCCS(=O)(=O)N1CCCC(C(=O)N2CCN(c3ccccc3)CC2)C1 (centres undefined) | inactive |
| O=C(CCCCCN1C(=O)c2cccc3cccc(c23)C1=O)NCc1ccco1 | inactive |
| CC(C)C(=O)Nc1ccc2c3c(cccc13)CC2 | inactive |
| CCC1=Nc2cc(C(=O)NCCCOC(C)C)ccc2Sc2ccc(C)cc21 | inactive |
| COc1ccc(/C=C/c2c(-c3cccc(C)c3)oc3ccc(-c4ccc5c(c4)OCO5)cc23)cc1 | inactive |
| CCOC(=O)C(=CNNc1ccsc1C(=O)OC)C(=O)OCC | inactive |
| O=C(Cc1ccccc1)Nc1c(C(=O)N2CCCCCC2)cnn1-c1ccccc1 | inactive |
| Nc1c(C(=O)OCC(=O)Nc2ccc(OC(F)F)cc2)[nH]c(=O)[nH]c1=O | inactive |
| CN(C)CCN=c1cc(-c2ccccc2)oc2ccc(Cl)cc12 | inactive |
| CCCC1=Nc2cc(C(=O)NCc3ccco3)ccc2Sc2ccccc21 | 31.6 µM (active) |
| CC(C)Nc1ncnc2c1nnn2Cc1ccccc1 | inactive |
| CN(C)c1cc2c(Nc3ccc4c(cnn4Cc4ccccc4)c3)ncnc2cn1 | 18.4 µM (active) |
| Cc1ccc(NC(=O)c2cc([N+](=O)[O-])ccc2Cl)c(O)c1 | inactive |
| CCCC1=Nc2cc(C(=O)NCCN3CCCC3)ccc2Sc2ccccc21 | inactive |
| Cc1ccc(O)c(CNc2nc3ccccc3[nH]2)c1 | inactive |
| O=C(O)C(NS(=O)(=O)c1cccc2nsnc12)c1ccccc1 (centres undefined) | inactive |
| O=C(O)CCN(Cc1ccccc1)S(=O)(=O)c1c(Cl)cccc1Cl | inactive |
| O=S(=O)(NC1CCN(S(=O)(=O)c2ccc3c(c2)OCCO3)CC1)c1c(F)cccc1F | inactive |
| Cc1nnnn1/C(=C\c1ccccc1)C(=O)OCC(=O)N1CC2(C)CC1CC(C)(C)C2 (centres undefined) | inactive |
| NS(=O)(=O)c1cccc(NC(=O)CSc2nc3ccccc3n2-c2ccccc2)c1 | inactive |
| CCOC(=O)N1CCN(C(=O)COC(=O)c2cccc(S(C)(=O)=O)c2)CC1 | inactive |
